Reference: PubChem BioAssay (NCATS)
Records with an inconclusive call do not appear. Calls of active or inactive are those of the source. Calls follow the shape of the dose curve; as a rule, active = well fitted curve in the direction sought with a large enough effect; inconclusive = small, poorly fitted or top-dose-only effect, or another doubt; inactive = no such curve, though single readings can be large; an effect the other way counts as inactive or inconclusive.

Legend:
CRL-7250 = normal cell line; assay: Cytotoxic Profiling of Annotated Libraries Using Quantitative High-Throughput Screening (AID 1296008); details: Five cell lines viability, CellTiter-Glo ATP luminescence, 48-72 h; max response: hits give low values; also: nearly all actives have a fitted effect of over 60% in size; as to max response: % is scaled to controls: 0 for no effect and ±100 for the full control effect
How it was run: (§1)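 Cytotoxicity was measured as CellTiter-Glo ATP luminescence, read after 10 min at room temperature. Compound treatment of the cells lasted 48 or 72 hr at 37 degrees Celsius in a qHTS format.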

HEK293 = assay: as above; details: Five cell lines viability, CellTiter-Glo ATP luminescence, 48-72 h; max response: hits give low values
How it was run: as §1

HaCat [1] = assay: as above; details: Five cell lines viability, CellTiter-Glo ATP luminescence, 48-72 h; max response: hits give low values
How it was run: as §1

KB-3-1 = assay: as above; details: Five cell lines viability, CellTiter-Glo ATP luminescence, 48-72 h; max response: hits give low values
How it was run: as §1

NIH3T3 [2] = assay: as above; details: Five cell lines viability, CellTiter-Glo ATP luminescence, 48-72 h; max response: hits give low values
How it was run: as §1

HACAT [3] = assay: qHTS assay to identify novel small-molecules to repurpose for Merkel cell carcinoma treatment (AID 1296009); details: MCC and control cell lines, CellTiter-Glo viability, 72 h; at 44.8 µM (top of the series) unless noted; also: nearly all actives have a fitted effect of over 60% in size
How it was run: (§2)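 72 hr, 37 degree celsius; NPC 8-pt / MIPE 11-pt dose response; compound pinned in DMSO; CellTiter-Glo, 10 min RT, luminescence; normalized to no-cell and DMSO controls.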

NIH3T3 [4] = assay: as above; details: MCC and control cell lines, CellTiter-Glo viability, 72 h; at 44.8 µM (top of the series) unless noted
How it was run: as §2

C33A = assay: Primary qHTS to identify gynecologic anti-cancer compounds using libraries of approved drugs and bioactive compounds (AID 1345084); details: Gynecologic cancer cell panel viability, ATPlite luminescence, 48 h; series mostly up to 57.5 µM; also: % is scaled to controls: 0 for no effect and ±100 for the full control effect; nearly all actives have a fitted effect of over 55% in size
How it was run: (§3)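 48 h compound exposure at 37 C, 5% CO2; five-point qHTS. ATPlite luminescence readout of cell ATP.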

CAOV3 = assay: as above; details: Gynecologic cancer cell panel viability, ATPlite luminescence, 48 h; series mostly up to 57.5 µM
How it was run: as §3

CASKI = assay: as above; details: Gynecologic cancer cell panel viability, ATPlite luminescence, 48 h; series mostly up to 57.5 µM
How it was run: as §3

Es-2 = assay: as above; details: Gynecologic cancer cell panel viability, ATPlite luminescence, 48 h; series mostly up to 57.5 µM
How it was run: as §3

HeLa = assay: as above; details: Gynecologic cancer cell panel viability, ATPlite luminescence, 48 h; series mostly up to 57.5 µM
How it was run: as §3

Hek293T = assay: as above; details: Gynecologic cancer cell panel viability, ATPlite luminescence, 48 h, control line for the selectivity index; series mostly up to 57.5 µM
How it was run: as §3

JEG-3 = assay: as above; details: Gynecologic cancer cell panel viability, ATPlite luminescence, 48 h; series mostly up to 57.5 µM
How it was run: as §3

OV90 = assay: as above; details: Gynecologic cancer cell panel viability, ATPlite luminescence, 48 h; series mostly up to 57.5 µM
How it was run: as §3

PA-1 = assay: as above; details: Gynecologic cancer cell panel viability, ATPlite luminescence, 48 h; series mostly up to 57.5 µM
How it was run: as §3

C=C1C(OC(C)=O)[C@@]23CCC4[C@](C)(C(=O)O)CCC[C@@]4(C)[C@]2(O)CC[C@H]1C3 (stereo not given in full)
inactive: max response (CRL-7250) 1.93% | max response (HEK293) -3.51% | outcome (HaCat [1]) | max response (KB-3-1) 0.958% | outcome (NIH3T3 [2]) | outcome (HACAT [3]) | outcome (NIH3T3 [4]) | Potency (C33A) | Potency (CAOV3) | outcome (CASKI) | Potency (Es-2) | Potency (HeLa) | Potency (Hek293T) | Potency (JEG-3) | Potency (OV90) | Potency (PA-1)

CCC(C)C(N)C(=O)NCCN1CCOCC1 (stereo not given)
inactive: max response (CRL-7250) -0.617% | max response (HEK293) 2.51% | outcome (HaCat [1]) | max response (KB-3-1) 0.0309% | outcome (NIH3T3 [2]) | outcome (HACAT [3]) | outcome (NIH3T3 [4]) | Potency (C33A) | Potency (CAOV3) | outcome (CASKI) | Potency (Es-2) | Potency (HeLa) | Potency (Hek293T) | Potency (JEG-3) | Potency (OV90) | Potency (PA-1)

C[C@]12CCC[C@](C)(C(=O)O)C1[C@@H](O)[C@@H](O)C13CC(CCC12)C(CO)(O[C@@H]1O[C@H](CO)[C@@H](O)[C@H](O)[C@H]1O)C3 (stereo not given in full)
inactive: max response (CRL-7250) 4.72% | max response (HEK293) -8.27% | outcome (HaCat [1]) | max response (KB-3-1) 8.89% | outcome (NIH3T3 [2]) | outcome (HACAT [3]) inactive [at 17.4 µM] | outcome (NIH3T3 [4]) inactive [at 17.4 µM] | Potency (C33A) | Potency (CAOV3) | outcome (CASKI) | Potency (Es-2) | Potency (HeLa) | Potency (Hek293T) | Potency (JEG-3) | Potency (OV90) | Potency (PA-1)

CCCC/C=C\CCCCCc1cc(=O)c2ccccc2n1C
inactive: max response (CRL-7250) -5.2% | max response (HEK293) -7.72% | outcome (HaCat [1]) | outcome (KB-3-1) | outcome (NIH3T3 [2]) | outcome (HACAT [3]) | outcome (NIH3T3 [4]) | Potency (C33A) | Potency (CAOV3) | outcome (CASKI) | Potency (Es-2) | Potency (HeLa) | Potency (Hek293T) | Potency (JEG-3) | Potency (OV90) | Potency (PA-1)

CC1(C)CC[C@]2(C(=O)O[C@@H]3O[C@H](CO)[C@@H](O)[C@H](O)[C@H]3O)CC[C@]3(C)C(=CCC4[C@@]5(C)CC[C@H](O[C@@H]6O[C@H](C(=O)O)[C@@H](O)[C@H](O)[C@H]6OC6OC(CO)C(O)C(O)C6O)C(C)(C)C5CC[C@]43C)[C@@H]2C1 (stereo not given in full)
inactive: max response (CRL-7250) 3.56% | max response (HEK293) -12.1% | outcome (HaCat [1]) | outcome (KB-3-1) | outcome (NIH3T3 [2]) | outcome (HACAT [3]) inactive [at 9.27 µM] | outcome (NIH3T3 [4]) inactive [at 9.27 µM] | activity change, negative = cytotoxicity (C33A) 0.935% [at 11.6 µM] | activity change, negative = cytotoxicity (CAOV3) 8.5% [at 11.6 µM] | activity change, negative = cytotoxicity (CASKI) 2.93% [at 11.6 µM] | activity change, negative = cytotoxicity (Es-2) 5.59% [at 11.6 µM] | activity change, negative = cytotoxicity (HeLa) 8.29% [at 11.6 µM] | activity change, negative = cytotoxicity (Hek293T) 25.2% [at 11.6 µM] | activity change, negative = cytotoxicity (JEG-3) 4.48% [at 11.6 µM] | activity change, negative = cytotoxicity (OV90) 1.96% [at 11.6 µM] | activity change, negative = cytotoxicity (PA-1) 17.8% [at 11.6 µM]

C=C(CC/C=C(\C)C(=O)O)C1(O)CC=C(C)CC1 (stereo not given)
inactive: max response (CRL-7250) 2.5% | max response (HEK293) 4.47% | outcome (HaCat [1]) | outcome (KB-3-1) | outcome (NIH3T3 [2]) | outcome (HACAT [3]) | outcome (NIH3T3 [4]) | Potency (C33A) | Potency (CAOV3) | outcome (CASKI) | Potency (Es-2) | Potency (HeLa) | Potency (Hek293T) | Potency (JEG-3) | Potency (OV90) | Potency (PA-1)

C=C1[C@H]2CCC3[C@]4(C)CCC[C@@](C)(C(=O)O)C4CC[C@]3(C2)[C@H]1OC(C)=O (stereo not given in full)
inactive: max response (CRL-7250) -1.83% | max response (HEK293) 3.77% | outcome (HaCat [1]) | outcome (KB-3-1) | outcome (NIH3T3 [2]) | outcome (HACAT [3]) | outcome (NIH3T3 [4]) | Potency (C33A) | Potency (CAOV3) | outcome (CASKI) | Potency (Es-2) | Potency (HeLa) | Potency (Hek293T) | Potency (JEG-3) | Potency (OV90) | Potency (PA-1)

O=C(/C=C/c1ccc(O)cc1)O[C@H]1[C@H](OC2CCCCC2O)O[C@H](CO)[C@@H](O)[C@@H]1O (stereo not given in full)
inactive: max response (CRL-7250) -2.64% | max response (HEK293) 2.98% | outcome (HaCat [1]) | max response (KB-3-1) 5.56% | outcome (NIH3T3 [2]) | outcome (HACAT [3]) inactive [at 17.4 µM] | outcome (NIH3T3 [4]) inactive [at 17.4 µM] | Potency (C33A) | Potency (CAOV3) | outcome (CASKI) | Potency (Es-2) | Potency (HeLa) | Potency (Hek293T) | Potency (JEG-3) | Potency (OV90) | Potency (PA-1)

CC(C)C1NC(=O)C2CCCN2C1=O (stereo not given)
inactive: outcome (CRL-7250) | max response (HEK293) 0.78% | outcome (HaCat [1]) | outcome (KB-3-1) | outcome (NIH3T3 [2]) | outcome (HACAT [3]) | outcome (NIH3T3 [4]) | Potency (C33A) | Potency (CAOV3) | outcome (CASKI) | Potency (Es-2) | Potency (HeLa) | Potency (Hek293T) | Potency (JEG-3) | Potency (OV90) | Potency (PA-1)

C=C1C(O)C(OC(=O)c2ccccc2)C2C(C)(C(=O)O)CCCC2(C)C1CC/C(C)=C\CO (stereo not given)
inactive: max response (CRL-7250) -4.65% | max response (HEK293) -1.62% | outcome (HaCat [1]) | max response (KB-3-1) 5.47% | outcome (NIH3T3 [2]) | outcome (HACAT [3]) inactive [at 17.4 µM] | outcome (NIH3T3 [4]) inactive [at 17.4 µM] | Potency (C33A) | Potency (CAOV3) | outcome (CASKI) | Potency (Es-2) | Potency (HeLa) | Potency (Hek293T) | Potency (JEG-3) | Potency (OV90) | Potency (PA-1)
